Screens as filed in PubChem BioAssay.
In the library only some 0.4% were active in any assay of this set; here they are far more common.
ERG-DNA inh: blocks human ERG Ets domain binding to DNA | P11308 | Potency, µM (highest dose often 76.9 µM), inactives show at the highest dose FP activity, negative = inhibition, most hits filed as inhibitors | 370,000 compounds, 0.028% hits | fluorescence polarization, His-ERG Ets domain / labelled DNA; active = well fitted inhibition curve with a large enough effect in the polarisation, with a control signal flat; inconclusive = small, poorly fitted or top-dose-only effect, or effect the other way, or a change in a side signal; inactive = no such curve, though single readings can be large or run the other way; the % refers to the polarisation;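 also: polarization taken with two DNA probes labelled with fluorescein and Texas red; % of control where 0% means no effect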
Target sequence (P11308 whole entry, looked up, the tested form may be a part): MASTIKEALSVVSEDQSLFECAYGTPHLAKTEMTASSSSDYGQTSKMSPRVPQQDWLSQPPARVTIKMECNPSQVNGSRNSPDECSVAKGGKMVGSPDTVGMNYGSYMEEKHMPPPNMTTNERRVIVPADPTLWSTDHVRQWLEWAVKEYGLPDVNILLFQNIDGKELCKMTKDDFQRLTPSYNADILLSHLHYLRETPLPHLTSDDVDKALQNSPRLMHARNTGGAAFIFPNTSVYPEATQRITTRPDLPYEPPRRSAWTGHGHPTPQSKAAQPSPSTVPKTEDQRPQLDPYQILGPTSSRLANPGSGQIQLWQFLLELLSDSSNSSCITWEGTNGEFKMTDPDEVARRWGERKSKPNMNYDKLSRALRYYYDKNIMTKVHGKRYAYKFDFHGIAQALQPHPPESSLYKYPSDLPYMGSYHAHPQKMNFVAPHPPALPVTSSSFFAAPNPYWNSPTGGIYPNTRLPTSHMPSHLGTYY
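His-tagged ERG Ets domain (1 uM in the protein solution; 300mM KCl, 50mM Tris-HCl, 1mM EDTA, 1mM DTT, pH 7.5) received compound, then a probe mix of 5 nM fluorescein-DNA and 100nM Texas-615-DNA. Fluorescence polarization was read for both dyes.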
EPAC1 agonist: agonists of human EPAC1 | 360,000 compounds, 0.073% hits | AID 720707 | EPAC1 agonist qHTS, biochemical assay; response scale: 100% = response to 6.5 mM cAMP | Potency, µM (doses to about 154 µM), for the others: at the highest dose activation, hits mostly activators; also: nearly all actives have a fitted effect of over 60% in size
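EPAC1 100 nM, Rap1B–BODIPY-GDP 250 nM, unlabeled GDP 50 uM; compound titration; 5 min RT; kinetic read ex480/em540 at 5-min intervals ×30 min; data normalized to 6.5 mM cAMP agonist control.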
RGS4 inhibitor: human RGS4 inhibition; P49798; Transcreener GDP fluorescence polarization, RGS4-accelerated GTP hydrolysis; Potency, µM (series often up to 114 µM), for the others: top-dose activity change, negative = inhibition, usual class: inhibitors; 390,000 compounds, 0.039% hits; AID 504845; also: % is scaled to controls: 0 for no effect and ±100 for the full control effect; nearly all actives have a fitted effect of over 75% in size
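MLSMR compounds (23 nl, pin-transferred) preincubated 10 min at room temperature with a 500nM (2x) first reagent, then RGS4 at 900nM (2x) plus Transcreener GDP mix added; fluorescence polarization (620/688 nm) read before and after 90 min at 30 °C.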
EPAC2 antagonist: EPAC2 (human) antagonism. Q8WZA2. EPAC2 GEF exchange of Rap1B-BODIPY-GDP, fluorescence. Potency, µM (highest dose often 114 µM), without a hit: at the top dose activity, negative = inhibition, most hits filed as inhibitors. 360,000 compounds, 0.18% hits; also: % is scaled to controls: 0 for no effect and ±100 for the full control effect; nearly all actives have a fitted effect of over 45% in size
EPAC1 antagonist: antagonists of human EPAC1 | O95398 | EPAC1 GEF assay, Rap1b-BODIPY-GDP exchange fluorescence | Potency, µM (doses to about 115 µM), inactives show at the top dose activity change, negative = inhibition, actives largely listed as inhibitors | 360,000 compounds, 0.14% hits | AID 720709;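 also: plate controls were vehicle for no effect and positive control for full effect; nearly all actives have a fitted effect of over 50% in size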
EPAC2 agonist: agonists of human EPAC2 (RAPGEF4) | EPAC2 activation, biochemical qHTS; response scale: 100% = 6.5 mM cAMP response | Potency, µM (top dose mostly 154 µM), without a hit: at the highest dose activation, most hits filed as activators | 360,000 compounds, 0.079% hits | AID 720711; also: nearly all actives have a fitted effect of over 50% in size
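Compounds were titrated in qHTS against a Rap1B-BODIPY-GDP (250 nM) complex with EPAC2 (100 nM) and GDP (50 uM). BODIPY-GDP release tracked at 480/540 nm over 30 min at room temperature, normalized to 6.5 mM cAMP.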
Numbers without * were called inactive; i = inactive; ? = inconclusive; . = no result shown; [ ] = dose if it differs, or a comment. Unless noted, calls follow the shape of the dose curve; as a rule, active = well fitted curve in the direction sought with a large enough effect; inconclusive = small, poorly fitted or top-dose-only effect, or another doubt; inactive = no such curve, though single readings can be large; an effect the other way counts as inactive or inconclusive. Potency is read from the fitted curve at half-maximal effect.

SMILES	ERG-DNA inh	EPAC1 agonist	RGS4 inhibitor	EPAC2 antagonist	EPAC1 antagonist	EPAC2 agonist
CCOC(=O)c1cc(CC)sc1/N=C/c1c(O)[nH]c(=S)[nH]c1=O	4%	6%	-26%	31%	-15%	63µM*
CCN(CC)c1ccc(N=Cc2c(O)n(-c3ccccc3)c(=O)[nH]c2=O)cc1	6%	-18%	-16%	40%	-9%	-10%
O=P(Nc1cccc(F)c1)(Oc1ccccc1F)Oc1ccccc1F	2%	14%	22%	35µM*	?	23%
FC(F)(F)c1cccc(CC2CN(Cc3ccccc3)Cc3ccccc3N2c2cc(Cl)cc(Cl)c2)c1 (stereo unspecified)	.	-3%	.	3%	12%	-3%
CN1[C@@H]2CC[C@H]1CC(OC(c1ccc(F)cc1)c1ccc(F)cc1)C2 (stereo partly specified)	.	.	410%[56.9 µM]	.	.	.
Cn1cccc1/C=C1\C(=O)NC(=O)N(Cc2ccccc2Cl)C1=O	10%	-7%	?	-4%	79µM*	5%
O=C1C=CC(=O)C2C1C1(Cl)C(Cl)=C(Cl)C2(Cl)C1(Cl)Cl (stereo unspecified)	-1%	-1%	9%	56µM*	-12%	9%
O=C(NC1CCCCCC1)c1ccc[nH]c1=S	-1%	-1%	?	0%	-5%	-4%
COC(=O)C1C2c3ccccc3C(c3ccccc32)C1(C)C(=O)OC (stereo unspecified)	-5%	2%	14%	32µM*	4%	7%
Cc1o[nH]c(=O)c1C[C@H](N)C(=O)O	.	.	i	.	.	.
NC(Cc1cc(O)c(O)cc1O)C(=O)O (stereo unspecified)	.	.	3µM*	.	.	.
S=C(Nc1ccccc1)Nc1ccccn1	.	89µM*	.	-5%	15%	2%
Clc1ccc(C2=CCC[C@H]3CC[C@@H]2N3)cn1	.	.	i	.	.	.
NCCCNCCSP(=O)(O)O	.	.	-12%[56.9 µM]	.	.	.
CC(C)(O)[C@@H]1C2OC(=O)[C@@H]1[C@]1(O)C[C@H]3O[C@]34C(=O)O[C@H]2[C@]14C (tested in a mixture with another compound)	.	.	19%[56.9 µM]	.	.	.
Cc1cccc(NP(=O)(Oc2ccccc2F)Oc2ccccc2F)c1	8%	11%	1%	?	-15%	6%
CC1=NCCc2c1[nH]c1cc(O)ccc21	-4%	112µM*	-31%	i	71%	100µM*
CC[n+]1c(-c2ccccc2)c2cc(N)ccc2c2ccc(N)cc21	16µM*	0%	-7%	-7%	-10%	-6%
Oc1c(Cl)c(Cl)c(Cl)c(Cl)c1Cl	-1%	-32%	?	10µM*	-22%	-5%
Cc1ccc2cc3c(ccc4ccccc43)c3c2c1CC3	.	.	-110%[56.9 µM]	.	.	.
Cc1ccc(N2C(=O)NC(=O)/C(=C\c3cc(C)n(-c4sc5c(c4C#N)CCCC5)c3C)C2=O)cc1	8%	8%	?	?	18µM*	-12%
NC(=O)CSc1nc2cc(S(=O)(=O)N3CCOCC3)ccc2o1	6%	11%	?	5%	14%	8%
CN1CCCCC1c1cccnc1 (stereo unspecified)	.	.	38µM*	.	.	.
CCOC(=O)C1CCCN(c2ccc([N+](=O)[O-])c3nonc23)C1 (stereo unspecified)	3.2µM*	89µM*	18%	118%	79%	100µM*
CC[C@H](C)/C=C(C)/C=C/C1=CC2=C(Cl)C(=O)[C@](C)(OC(C)=O)C(=O)C2=CO1	28%	12%	?	8.9µM*	?	10%
N[C@@H](Cn1ccc(=O)n(Cc2ccc(C(=O)O)cc2)c1=O)C(=O)O	.	.	8.4µM*	.	.	.
O=C1NC(=O)N(c2cccc(Cl)c2)C(=O)/C1=C\c1ccc(Sc2nc3ccccc3[nH]2)o1	106%	-2%	?	-3%	45µM*	1%
